Source: PubChem (National Center for Advancing Translational Sciences (NCATS))
Most compounds without a hit are left out; they make up all but 2.7% or so of the library.
GLP-1R inv ag: GLP-1 receptor (human) inverse agonism; P43220; HEK293 GLP-1R CRE-luciferase, luminescence, 24 h; GLP-1R form is constitutively active; Potency, µM (doses to about 38.3 µM), for inactives: top-dose activity change, negative = inhibition, most hits filed as inhibitors; actives 1.6% (n = 410,000); AID 624417; note: % is set by controls: 0 for no effect and ±100 for the full control effect; nearly all actives have a fitted effect of over 55% in size
Target sequence (P43220 whole entry, looked up): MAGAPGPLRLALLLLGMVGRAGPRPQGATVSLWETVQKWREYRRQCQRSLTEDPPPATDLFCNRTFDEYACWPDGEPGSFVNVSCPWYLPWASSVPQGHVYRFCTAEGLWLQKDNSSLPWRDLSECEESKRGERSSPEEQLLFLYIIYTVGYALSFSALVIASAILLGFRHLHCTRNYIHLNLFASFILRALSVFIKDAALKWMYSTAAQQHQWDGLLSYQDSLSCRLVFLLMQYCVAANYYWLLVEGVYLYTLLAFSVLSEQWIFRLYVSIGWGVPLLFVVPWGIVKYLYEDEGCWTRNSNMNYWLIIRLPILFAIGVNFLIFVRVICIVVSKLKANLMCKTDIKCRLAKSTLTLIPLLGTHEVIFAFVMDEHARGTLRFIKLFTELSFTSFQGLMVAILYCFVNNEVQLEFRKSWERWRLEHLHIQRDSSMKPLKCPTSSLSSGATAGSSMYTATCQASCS
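Readout was luciferase luminescence, measured 12 min after detection reagent at room temperature. Beforehand, GLP-1R reporter HEK293 cells had sat 12 h, then received compounds for 24 hr at 37 deg C.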
GLP1R cytotox: cytotoxicity in counter-screen for GLP-1R inverse agonists | AID 624418 | Potency, µM (titrated, usually from 38.3 µM), inactives show top-dose activity change, negative = inhibition, actives largely listed as inhibitors | actives 0.13% (n = 410,000) | HEK293 cAMP-luciferase reporter cells, luminescence, 24 h;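 note: loss of luciferase light is scored as toxicity; % is set by controls: 0 for no effect and ±100 for the full control effect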
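MLSMR compounds, 24 hr on cells at 37 deg C/5% CO2; luminescence after luciferase reagent (12 min RT). Inhibition counted as the undesired cytotoxic outcome.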
a7 integrin act: integrin-mediated muscular dystrophy alleviation activation | Potency, µM (titrated, usually from 38.3 µM), for the others: at the highest dose activation, hits mostly activators | alpha7betagal myoblasts, beta-gal FDG fluorescence, 48 h | AID 624291 | actives 0.064% (n = 350,000);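 note: 100% = response of the positive control SU9516; nearly all actives have a fitted effect of over 60% in size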
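alpha7betagal+/- myoblasts (passage 13, 250/well) treated 48 h at 37C with compounds at 1:260 dilution of DMSO stock. Lysed, then beta-galactosidase activity read as FDG fluorescence (ex 480/em 540) after 30 min, with pre-read for autofluorescence.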
GLP-1R agonist: activates the human GLP-1 receptor; HEK293 GLP-1R CRE-luciferase, luminescence, 4-6 h; cells express a hypersensitive GLP-1R form; Potency, µM (series often up to 45.6 µM), without a hit: at the top dose activation, most hits filed as activators; actives 0.007% (n = 380,000); AID 624172; note: % of control where 0% means no effect
BRCA1 expr act: activators of BRCA1 expression; MCF7-BRCA1-FFLuc reporter, luminescence, 48 h; response scale: scaled: vehicle 0%, 10 µM genistein 100%; AID 624202; actives 1.1% (n = 380,000); Potency, µM (series often up to 46.1 µM), inactives show at the highest dose activation, usual class: activators; note: nearly all actives have a fitted effect of over 80% in size
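First, MCF7-BRCA1-FFLuc cells (2000/well) attach for 2 h; next, compounds are pin-added and incubated 48 h at 37 °C; finally, luciferase reagent is added and luminescence read after 15 min.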
* marks the source's active call; other numbers are inactive results; ? = inconclusive; / = no result shown; [ ] = another dose, or the depositor's remark. Calls come from the whole dose curve; as a rule, active = well fitted curve in the direction sought with a large enough effect; inconclusive = small, poorly fitted or top-dose-only effect, or another doubt; inactive = no such curve, though single readings can be large; an effect the other way counts as inactive or inconclusive. Potency is the fitted concentration of half-maximal effect.

SMILES	GLP-1R inv ag	GLP1R cytotox	a7 integrin act	GLP-1R agonist	BRCA1 expr act
O=c1[nH]c(COc2ccccc2)nc2ccccc12	-25%	-19%	2%	5%	50%
O=C(/C=C/c1cccc([N+](=O)[O-])c1)NCCSCc1ccc(Cl)cc1	10µM*	-20%	-18%	12%	-19%
Cc1cccc(Nc2nc(Nc3cccc(C)c3)nc(N3CCOCC3)n2)c1	4.5µM*	1%	/	/	/
O=C(CC1SC(=Nc2ccccc2)N(CCc2c[nH]c3ccccc23)C1=O)Nc1ccccc1F (stereo not given)	6.3µM*	?	-30%	6%	-87%
Cc1cccc(-c2nnc(SCc3ccc(C#N)cc3)n2Cc2ccco2)c1	?	?	28%	1%	-44%
O=[N+]([O-])c1cc(C=NN2CCCCCC2)ccc1Cl	?	6%	-15%	3%	2.8µM*
S=C1SCN(Cc2cccnc2)CN1Cc1cccnc1	3.2µM*	?	-68%	-2%	-73%
COc1ccc(NC(=O)c2cc(Cl)ccc2Cl)c([N+](=O)[O-])c1	9%	-12%	2%	0%	-21%
Cc1ccc(NC(=S)/C(C#N)=C2/Nc3ccccc3S2)cc1	4µM*	?	-17%	-2%	-84%
N#CCCN(C(=O)CSc1ccc2c(c1)OCCO2)c1ccccc1	4%	6%	-16%	-2%	3%
Cc1ccc(C)c(Nc2nn3c(=O)c4ccc(C(=O)N(C)Cc5ccccc5)cc4nc3s2)c1	-30%	2%	/	/	/
O=C(COc1ccccc1)NC1CCCCCCC1	11µM*	0%	4%	5%	68%
Cc1cc(C)n2nc(N)nc2n1	1%	4%	6%	-1%	-8%
C=CCNC(=S)Nc1sc2c(c1C(=O)OCC)CC(C)(CC)OC2 (stereo not given)	-3%	10µM*	-2%	1%	-6%
CCc1nc(-c2ccc(C)c(S(=O)(=O)N3CCN(c4ccc(C(C)=O)cc4)CC3)c2)no1	?	7%	/	/	/
CCc1cccc(NC(=O)C(Cc2ccccc2)NS(=O)(=O)c2ccc3c(c2)oc(=O)n3C)c1 (stereo not given)	15%	-10%	/	/	/
CCS(=O)(=O)c1ccc(N=Nc2ccc(O)c3ncccc23)c(OC)c1	0%	?	-60%	2%	-93%
CN(C)/C=C1\SC(=S)N(c2ccc(Br)cc2)C1=O	-21%	-30%	-10%	-4%	10µM*
COc1cccc(CNC(=O)c2c3c(nc4ccccc24)C(=O)N(C2CCCCC2)C3)c1	?	-1%	/	/	/
O=C(NNc1ccccc1)OCc1ccccc1	?	-26%	-6%	3%	11µM*
O=C1[C@@H]2Cc3c([nH]c4ccccc34)C(c3ccccc3)N2C(=O)CN1C1CC1 (stereo not given in full)	-3%	185%	-10%	6%	-8%
CCOC(=O)c1sc(NC(=O)C2CC2)cc1C	-17%	-28%	-3%	2%	47%
O=C(NCCC1=CCCCC1)C(=O)NCC(c1ccco1)N1CCN(c2ccccc2)CC1 (stereo not given)	-8%	-5%[1.53 µM]	17%	-8%	-13%
Cc1cnc(NC(=O)c2sc(Nc3ccccc3)nc2N)o1	?	-6%	-23%	11%	13µM*
CC(Sc1ccccc1F)C(=O)Nc1ccc2c(c1)OCCO2 (stereo not given)	6%	6%	-2%	13%	11µM*
SMILES	GLP-1R inv ag	GLP1R cytotox	a7 integrin act	GLP-1R agonist	BRCA1 expr act
COc1ccc(C(=O)COc2ccc(F)cc2)c(O)c1	?	-2%	-11%	17%	11µM*
CCOc1ccc(C(C)NC(=S)NC2CCCCC2)cc1 (stereo not given)	?	11µM*	14%	-5%	-13%
O=C(CN1CCN(Cc2ccccc2Cl)C1=O)NC1CCCCCC1	?	-13%	1%	-2%	11µM*
COc1ccccc1NC(=O)c1cc2cc(Br)ccc2cc1O	6.3µM*	17%	-73%	-4%	-51%
CCOC(=O)C(C(=O)OCC)C1N=C(N)N=C2Oc3ccccc3N21 (stereo not given)	34%	0%	-17%	5%	13µM*
O=C(CSc1ncccn1)Nc1ccc2c(c1)CCC2	-2%	-14%	6%	8%	8.9µM*
COc1ccc2oc(C(=O)N(C)Cc3ccc(OC(F)F)cc3)c(C)c2c1	?	3%	-4%	24%	48%
CC(O)CNCCCOc1ccc(Cl)cc1C(C)(C)C (stereo not given)	1.6µM*	?	-72%	0%	-67%
CCc1nn(CC(=O)NCc2ccc(OC)c(OC)c2)c(=O)c2cc3sc(C)cc3n12	-25%	-5%	/	/	/
CCc1ccc(CN2CCC(Oc3ccc(C(=O)N4CCCC4)cc3)CC2)cc1	7.9µM*	?	-28%	-8%	-46%
COc1ccc(NS(=O)(=O)c2cc(Br)cc3c2N(C(=O)C2CC2)CC3)cc1OC	8%	0%	/	/	/
Cc1ccc(N=C2NC(=O)/C(=C/c3cccn3C)S2)cc1C	-17%	?	0%	-1%	2%
C=CCNC(=S)NNc1nc2c(c(=O)[nH]1)C1(CCCCC1)Cc1ccccc1-2	10µM*	-17%	6%	0%	4%
CC(C)(C)c1cc(C(=O)N/N=C/c2ccc(O)cc2)n(-c2ccccc2)n1	2µM*	9%	2%	-4%	-38%
O=C(Nc1ccc(F)c(Cl)c1)N1CCCCCC1	-18%	-4%	?	-3%	8.9µM*
O=C(O)c1ccc(/C=N/Nc2nc3ccccc3[nH]2)cc1	12%	3%	18%	4%	0%
O=C(Nc1nnc([C@H]2C[C@H](O)[C@@H](CO)O2)s1)Nc1ccccc1F	11%	0%	/	-7%	92%
CCOc1ccc(-n2c(=O)c3c(C)c(C)sc3n(Cc3c(F)cccc3Cl)c2=O)cc1	0%	-9%	/	/	/
COc1ccc(C2=Nn3c(nnc3-c3ccncc3)SC2)cc1	0%	5%	0%	-1%	-1%
CC(=O)Nc1ccc(/C=C/c2nc3ccccc3s2)cc1	/	/	/	/	10%
COc1ccc(-[n+]2c(C)cc(/C=C3\Sc4ccccc4N3C)cc2C)cc1	?	-24%	-32%	0%	-24%
CN(CCc1ccccn1)C(=O)CCc1nnc(CCCc2ccccc2)o1	20%	1%	8%	11%	13µM*
O=C(NC1CCCCC1)N1CCN(C(c2ccccc2)c2ccccc2)CC1	4µM*	18%	30%	4%	-33%
CCOC(=O)C1CCN(C(=O)CSc2n[nH]c(-c3ccc(F)cc3)n2)CC1	29%	-5%	/	/	/
CC1CCC2(CC1)NC(=O)N(Cc1cccc(C(F)(F)F)c1)C2=O (stereo not given)	2.2µM*	3%	-39%	7%	-32%
COc1ccc(CN2CSC(=S)N(Cc3ccccc3)C2)cc1	10µM*	?	-36%	21%	-27%
Cc1ccc(Oc2c(C=O)c3ccccc3n2C)cc1	5µM*	-16%	-1%	-4%	15%
